29 compounds from the supplement of paper PMC7530171 can be followed below.

Where a name gives a salt, the structure may show the parent alone. ± gives the standard deviation.

The subject of assay [1] is THP-1. Put plainly: THP-1 cell loss relative to DMSO control; higher = more host cell loss (toxicity); extreme values may be limits of the assay. To be noted: 10 µM; 4 days; infection: M. tuberculosis H37Rv. As to the method:
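OICR kinase inhibitor library screened in duplicate at 10 uM against M. tuberculosis-infected THP-1 macrophages, 4 days at 37 C. THP-1 cell loss (cytotoxicity or loss of adherence) was quantified from Hoechst-stained nuclei counts by high-content imaging and normalised to the 1% DMSO control; 100 = complete loss of host cells.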

The subject of assay [2] is THP-1 macrophages infected with Mycobacterium tuberculosis H37Rv. Put plainly: intracellular M.tb growth inhibition relative to DMSO (0) and 4 uM bedaquiline (100); higher = stronger inhibition of intracellular bacterial growth. The note with it: 10 µM; 4 days. As to the method: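 OICR kinase inhibitor library screened in duplicate at 10 uM against THP-1 macrophages (PMA-differentiated) infected with M. tuberculosis H37Rv-pTEC27 (tdTomato RFP), 4 days at 37 C. Rows with complete host cell loss (placeholder inhibition 0, cell loss 100) were removed.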

For the compound `CO[C@H]1C[C@@H]2CC[C@@H](C)[C@@](O)(O2)C(=O)C(=O)N2CCCC[C@H]2C(=O)O[C@H]([C@H](C)C[C@@H]2CC[C@@H](O)[C@H](OC)C2)CC(=O)[C@H](C)/C=C(\C)[C@@H](O)[C@@H](OC)C(=O)[C@H](C)C[C@H](C)/C=C/C=C/C=C/1C` [Rapamycin], the THP-1 cell loss in assay [1] stood at 33.4 ± 6.3%. Moreover, in assay [2], the “intracellular M.tb growth inhibition” value was found to be 15.9 ± 11%.
`COc1cc(F)c(F)c(Nc2ccc(I)cc2F)c1NS(=O)(=O)C1(C[C@H](O)CO)CC1`: the THP-1 cell loss in assay [1] was determined as 84.9 ± 1%. Moreover, the “intracellular M.tb growth inhibition” value in assay [2] came out at 44.7 ± 27%.
In the case of `CO[C@H]1C[C@@H]2CC[C@@H](C)[C@@](O)(O2)C(=O)C(=O)N2CCCC[C@H]2C(=O)O[C@H]([C@H](C)C[C@@H]2CC[C@@H](OC(=O)C(C)(CO)CO)[C@H](OC)C2)CC(=O)[C@H](C)/C=C(\C)[C@@H](O)[C@@H](OC)C(=O)[C@H](C)C[C@H](C)/C=C/C=C/C=C/1C` [Temsirolimus], in assay [1], the THP-1 cell loss came to 43 ± 2%. Moreover, the “intracellular M.tb growth inhibition” value in assay [2] was -22.8 ± 24%.
In turn, `COc1cc(Nc2c(C#N)cnc3cc(OCCCN4CCN(C)CC4)c(OC)cc23)c(Cl)cc1Cl` [Bosutinib] came in with a THP-1 cell loss in assay [1] of 59.6 ± 15%. The “intracellular M.tb growth inhibition” value in assay [2] was 109 ± 1.8%.
For `COc1cc(CCc2cc(NC(=O)c3ccc(N4CC(C)NC(C)C4)cc3)n[nH]2)cc(OC)c1` (stereo not drawn), the THP-1 cell loss in assay [1] came out at 45.7 ± 11%. The “intracellular M.tb growth inhibition” value in assay [2] was -216 ± 180%.
For `CO[C@H]1C[C@@H]2CC[C@@H](C)[C@@](O)(O2)C(=O)C(=O)N2CCCC[C@H]2C(=O)O[C@H]([C@H](C)C[C@@H]2CC[C@@H](OCCO)[C@H](OC)C2)CC(=O)[C@H](C)/C=C(\C)[C@@H](O)[C@@H](OC)C(=O)[C@H](C)C[C@H](C)/C=C/C=C/C=C/1C` [Everolimus], in that order: 22 ± 0.045% and 3.03 ± 13%.
For `COc1cc(Nc2ncc(F)c(Nc3ccc4c(n3)NC(=O)C(C)(C)O4)n2)cc(OC)c1OC`, in that order: 63.4 ± 52% and -164 ± 230%.
The matching figures for `Cc1cccc(-c2nn(C(=S)Nc3ccccc3)cc2-c2ccnc3ccccc23)n1`: 2.37 ± 3.4% and 17.7 ± 18%.
For `C[C@@]1(C(=O)Nc2ccc(F)nc2)CCCN1c1nc(Nc2cc(C3CC3)n[nH]2)c2cccn2n1`, the THP-1 cell loss in assay [1] amounted to 43.7 ± 27%. In addition, the “intracellular M.tb growth inhibition” value in assay [2] was -265 ± 70%.
In turn, `O=C(CO)N1CCC(c2n[nH]c(-c3ccc(Cl)cc3)c2-c2ccncn2)CC1` yielded a THP-1 cell loss in assay [1] of 11.1 ± 0.43%. For the same compound, the “intracellular M.tb growth inhibition” value in assay [2] is -135 ± 140%.
In assay [1], `CCN(CC)CCNC(=O)c1c(C)[nH]c(/C=C2\C(=O)Nc3ccc(F)cc32)c1C` [Sunitinib Malate] gave a THP-1 cell loss of 53.7 ± 18%. Also, in assay [2], the “intracellular M.tb growth inhibition” value was -45.8 ± 29%.
For `O=C1NC(=O)/C(=C/c2ccc3c(c2)OC(F)(F)O3)S1`, in that order: 7.44 ± 3.3% and 42.5 ± 35%.
The matching figures for `O=C(NC1CCNCC1)c1n[nH]cc1NC(=O)c1c(Cl)cccc1Cl`: 90.2 ± 14% and 29.6 ± 42%.
The matching figures for `Cn1cc(-c2cnc3ccc4ccc(CS(=O)(=O)NCc5ccccn5)cc4c(=O)c3c2)cn1`: 52.3 ± 67% and -162 ± 230%.
Take `CC1(C)CNc2cc(NC(=O)c3cccnc3NCc3ccncc3)ccc21` [Motesanib diphosphate salt]: the THP-1 cell loss in assay [1] turned out to be 4.91 ± 6.9%. Besides, the “intracellular M.tb growth inhibition” value in assay [2] turned out to be 44.9 ± 27%.
In turn, `O=C1NCc2c1c1c3ccccc3[nH]c1c1[nH]c3ccccc3c21` returned a THP-1 cell loss in assay [1] of 35.8 ± 3.5%. Also, the “intracellular M.tb growth inhibition” value in assay [2] turned out to be 37.2 ± 30%.
For `COc1cc(OC)c(/C=C/S(=O)(=O)Cc2ccc(OC)c(NCC(=O)O)c2)c(OC)c1`, in that order: 44.7 ± 2.4% and -33.5 ± 120%.
With `OCCn1cc(-c2ccc3c(c2)CC/C3=N\O)c(-c2ccncc2)n1`, the THP-1 cell loss in assay [1] came out at 9.27 ± 7.9%. The “intracellular M.tb growth inhibition” value in assay [2] is -91.1 ± 160%.
`O=C1Nc2ccc(I)cc2/C1=C/c1cc(Br)c(O)c(Br)c1`: the THP-1 cell loss in assay [1] turned out to be 20.5 ± 16%. Also, the “intracellular M.tb growth inhibition” value in assay [2] stood at 9.15 ± 48%.
In assay [1], `NC(=O)c1ccc(N(C(N)=O)c2c(F)cccc2F)nc1-c1ccc(F)cc1F` yielded a THP-1 cell loss of 10.1 ± 4.9%. Besides, the “intracellular M.tb growth inhibition” value in assay [2] was -1.77 ± 10%.
For `CCc1cc(Nc2nccc(-c3c(-c4ccc(OC)c(C(=O)Nc5c(F)cccc5F)c4)nc4ccccn34)n2)c(OC)cc1N1CCC(N2CCN(S(C)(=O)=O)CC2)CC1`, in that order: 10.9 ± 13% and -49.9 ± 68%.
`c1cc(OCCN2CCCCC2)cc(-c2n[nH]c3ccc(-c4nnc[nH]4)cc23)c1`: in assay [1], the THP-1 cell loss stood at 3.37 ± 4.8%. The “intracellular M.tb growth inhibition” value in assay [2] was -65.3 ± 120%.
The matching figures for `COc1cc2nccc(Oc3ccc(NC(=O)Nc4ccc(F)cc4F)c(F)c3)c2cc1OC`: 8.51 ± 5.2% and 25.2 ± 4.6%.
The matching figures for `CS(=O)(=O)c1cccc(CNc2nc(Nc3ccc4c(c3)CCC(=O)N4)ncc2C(F)(F)F)c1`: 56.3 ± 6% and -96.4 ± 26%.
For `CO[C@@H]1[C@H](N(C)C(=O)c2ccccc2)C[C@H]2O[C@]1(C)n1c3ccccc3c3c4c(c5c6ccccc6n2c5c31)C(=O)NC4`, in that order: 30.8 ± 4.7% and 60.7 ± 13%.
For `Oc1c2ccccc2c2c3c(cccc13)N=N2`, the THP-1 cell loss in assay [1] worked out at 19.8 ± 16%. In addition, the “intracellular M.tb growth inhibition” value in assay [2] worked out at 12.9 ± 20%.
On to `N#Cc1c(-c2ccccc2)cc(-c2cc(Br)ccc2O)[nH]c1=O`, for which the THP-1 cell loss in assay [1] came to 8.6 ± 8.9%. In addition, the “intracellular M.tb growth inhibition” value in assay [2] was determined as 19.8 ± 17%.
In assay [1], `Cn1c2ccccc2c2c3c(c4c5ccccc5n(CCC#N)c4c21)CNC3=O` showed a THP-1 cell loss of 32.2 ± 18%. Moreover, the “intracellular M.tb growth inhibition” value in assay [2] was -29.9 ± 36%.
The compound `Cc1c(NC(=O)OC[C@@H]2COCCN2)cn2ncnc(Nc3ccc4c(cnn4Cc4cccc(F)c4)c3)c12` returned a THP-1 cell loss in assay [1] of 16.7 ± 9.5%. In assay [2], the “intracellular M.tb growth inhibition” value is 48.3 ± 10%.
